Experimental findings from PubChem BioAssay (EPA / NIEHS) are described below.

The nature of assay [1]: BSK_CASM3C_Proliferation: Cell Proliferation Assessment in the BioMAP Diversity Plus: CASM3C Assay (AID 2283047).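 Note: sulforhodamine B total protein stain as relative cell number at 560 nm; sub-confluent cells exposed 48 h before staining; fitted both ways against DMSO so gain or loss of cell number.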 Particulars: primary human coronary artery smooth muscle cells.
Read-out in assay [2]: Monokine induced gamma interferon (MIG), CXCL9 (gene 4283)
Description: BSK_CASM3C_MIG: BioMAP Diversity Plus: CASM3C Assay for Monokine induced gamma interferon (MIG) Biomarker Activity (AID 2283048).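 Note: MIG protein level measured by ELISA.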 Particulars: primary human coronary artery smooth muscle cells; actives raise or lower the signal.

Read-out in assay [3]: serum amyloid A (SAA), SAA1 (gene 6288)
Description: BSK_CASM3C_SAA: BioMAP Diversity Plus: CASM3C Assay for serum amyloid A (SAA) Biomarker Activity (AID 2283049).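 Note: SAA protein level quantified by ELISA.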 To be noted: primary human coronary artery smooth muscle cells; actives raise or lower the signal.

A short description of assay [4]: BSK_CASM3C_SRB: Viability Assessment in the BioMAP Diversity Plus: CASM3C Assay (AID 2283050).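 Note: total protein by SRB staining as cytotoxicity measure in parallel cultures; cells exposed to compound for 24 h.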 Particulars: primary human coronary artery smooth muscle cells.
Read-out in assay [5]: Thrombomodulin, THBD (gene 7056)
Description: BSK_CASM3C_Thrombomodulin: BioMAP Diversity Plus: CASM3C Assay for Thrombomodulin Biomarker Activity (AID 2283051).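 Note: thrombomodulin protein level measured by ELISA 24 h after dosing.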 To be noted: primary human coronary artery smooth muscle cells; actives raise or lower the signal.

Read-out in assay [6]: Tissue Factor, F3 (gene 2152)
Kind of assay: BSK_CASM3C_TissueFactor: BioMAP Diversity Plus: CASM3C Assay for Tissue Factor Biomarker Activity (AID 2283052).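 Note: cell surface tissue factor protein level read by ELISA.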 Particulars: primary human coronary artery smooth muscle cells; actives raise or lower the signal.

Read-out in assay [7]: Interferon-gamma inducible Protein 10 (IP10), CXCL10 (gene 3627)
Kind of assay: BSK_hDFCGF_IP10: BioMAP Diversity Plus: hDFCGF Assay for Interferon-gamma inducible Protein 10 (IP10) Biomarker Activity (AID 2283053). To be noted: primary human foreskin fibroblasts; actives raise or lower the signal. The essentials: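 ELISA quantification of IP-10 after a 24 h chemical exposure of human dermal foreskin fibroblast primary cultures. Both increases and decreases versus DMSO fitted.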

Read-out in assay [8]: Urokinase-type plasminogen activator receptor (uPAR), PLAUR (gene 5329)
Description: BSK_CASM3C_uPAR: BioMAP Diversity Plus: CASM3C Assay for Urokinase-type plasminogen activator receptor (uPAR) Biomarker Activity (AID 2283054).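 Note: cell-surface uPAR protein level quantified by ELISA.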 Particulars: primary human coronary artery smooth muscle cells; actives raise or lower the signal.

Read-out in assay [9]: Vascular cell adhesion molecule 1 (VCAM1), VCAM1 (gene 7412)
Kind of assay: BSK_CASM3C_VCAM1: BioMAP Diversity Plus: CASM3C Assay for Vascular cell adhesion molecule 1 (VCAM1) Biomarker Activity (AID 2283055).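 Note: VCAM-1 protein level quantified by ELISA on the cells.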 To be noted: primary human coronary artery smooth muscle cells; actives raise or lower the signal.

Read-out in assay [10]: Collagen III, COL3A1 (gene 1281)
Kind of assay: BSK_hDFCGF_CollagenIII: BioMAP Diversity Plus: hDFCGF Assay for Collagen III Biomarker Activity (AID 2283056). To be noted: primary human foreskin fibroblasts; actives raise or lower the signal. The essentials: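 ELISA read-out of collagen III from human skin fibroblast cultures sampled 24 h post-dosing. Values were derived by bidirectional fitting relative to the DMSO vehicle control.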

Calls of active or inactive are those of the source. Rule for the calls: active = hit-call score of the fitted dose curve at least 0.9, where 1 is the maximum; inactive = score below 0.9.

For the compound `CN(C)CCCN(C)CCCN(C)C`, the result in [1], in [2], in assay [3], in [4], in [5] and in assay [6] was inactive. In addition, the outcome in [7], in [8], in [9] and in assay [10] was inactive.
Consider `CN(C)CCCN1c2ccccc2Sc2ccc(Cl)cc21`, for which the AC50 in assay [1] was 28 µM (active); in assay [4], 28.5 µM (active); in assay [5] it was 15 µM (active); in assay [7], 26.1 µM (active); in assay [8], 20 µM (active). Moreover, the result in [2], in [3], in [6] and in assay [9] was inactive.
Regarding `CC(C)(O)c1ccc(CNC(=O)c2cccnc2Oc2ccc(F)cc2)cc1`, the outcome in assay [1], in [2], in assay [3], in assay [4], in assay [5] and in [6] was inactive. Moreover, the outcome in assay [7], in assay [8], in assay [9] and in [10] was inactive.
`CN(C)C(=O)NC1(c2ccccc2)CCN(CC[C@@]2(c3ccc(F)c(F)c3)CN(C(=O)c3ccccc3)CCO2)CC1`: the result in [1], in assay [2], in [3], in [4], in [5] and in [6] was inactive. The result in assay [7], in assay [8], in assay [9] and in assay [10] was inactive.
Turning to `CCCCCCCC(=O)OC`, the outcome in assay [1], in [2], in [3], in [4], in [5] and in [6] was inactive. The outcome in [7], in assay [8], in assay [9] and in assay [10] was inactive.
Turning to `CC1(C)C(=O)NC(=O)N1CO`, the outcome in [1], in [2], in [3], in assay [4], in assay [5] and in [6] was inactive. In addition, the outcome in [7], in assay [8], in assay [9] and in assay [10] was inactive.
In the case of `COC(=O)[C@H]1[C@H]2C[C@@H]3c4[nH]c5cc(OC)ccc5c4CCN3C[C@H]2C[C@@H](OC(=O)c2cc(OC)c(OC)c(OC)c2)[C@@H]1OC`, the values for the AC50 in assay [1] and in assay [5] were 21.3 µM (active) and 16.9 µM (active), respectively. Moreover, the outcome in assay [2], in assay [3], in assay [4], in assay [6], in assay [7] and in assay [8] was inactive. For the same compound, the outcome in assay [9] was inactive.
Take `O=C(O)c1[nH]n(-c2ccc(S(=O)(=O)O)cc2)c(=O)c1N=Nc1ccc(S(=O)(=O)O)cc1`: the outcome in assay [1], in [2], in [3], in [4], in assay [5] and in assay [6] was inactive. The outcome in assay [7], in assay [8], in [9] and in assay [10] was inactive.
On to `COC(=O)CCC(=O)OC`, for which the result in assay [1], in assay [2], in assay [3], in assay [4], in [5] and in assay [6] was inactive. In addition, the result in assay [7], in assay [8], in assay [9] and in assay [10] was inactive.
As to `CCc1cc(C2=C(C(=O)O)N(c3ccccc3C(F)(F)F)S(=O)(=O)c3ccccc32)cc2c1OCO2`, the result in assay [1], in assay [2], in assay [3], in assay [4], in assay [5] and in assay [6] was inactive. Also, the outcome in assay [7], in [8] and in assay [9] was inactive. The AC50 in assay [10] is 32.5 µM (active).
`O=C(O)CN(CC(=O)O)CC(=O)O`: the result in assay [1], in assay [2], in assay [3], in [4], in [5] and in assay [6] was inactive. Further, the result in [7], in [8], in [9] and in assay [10] was inactive.
In the case of `CC(C)OC(=O)C(C)(C)Oc1ccc(C(=O)c2ccc(Cl)cc2)cc1`, the result in assay [1], in assay [2], in assay [3], in assay [4] and in [6] was inactive. Moreover, the half-maximal activity concentration (AC50) was 11 µM (active) in [5]; 12.9 µM (active) in [7]; 5.38 µM (active) in assay [8]; 5 µM (active) in [9]; 8.9 µM (active) in assay [10].
In the case of `CCCCCCCCCCCCCCCCO`, the outcome in [1], in assay [2], in [3], in assay [4], in assay [5] and in assay [6] was inactive. Besides, the result in assay [7], in assay [8], in assay [9] and in assay [10] was inactive.
For `CN(C)C(=O)NC1(c2ccccc2)CCN(CCC[C@]2(c3ccc(Cl)c(Cl)c3)CCCN(C(=O)c3ccccc3)C2)CC1`, the result in assay [1], in [2], in [3], in assay [4], in [5] and in assay [6] was inactive. The outcome in [7], in [8], in assay [9] and in assay [10] was inactive.
In the case of `O=[Si]=O`, the result in assay [1], in assay [2], in [3], in assay [4], in assay [5] and in [6] was inactive. For the same compound, the result in assay [7], in assay [8], in [9] and in assay [10] was inactive.
`O=C(O)CC(O)(CC(=O)O)C(=O)O`: the outcome in [1], in assay [2], in assay [3], in assay [4], in assay [5] and in assay [6] was inactive. In addition, the outcome in assay [7], in assay [8], in assay [9] and in assay [10] was inactive.
For `O=C1CCCCC1`, the outcome in assay [1], in [2], in [3], in assay [4], in assay [6] and in assay [7] was inactive. Moreover, the result in assay [8], in assay [9] and in assay [10] was inactive. Moreover, the half-maximal activity concentration (AC50) in assay [5] is 0.194 µM (active).
With `CCCC[C@H]1CN(CC2CCOCC2)C(=O)OC12CCN(C1(C)CCN(C(=O)c3c(C)ncnc3C)CC1)CC2`, the result in [1], in assay [2], in [3], in assay [4], in assay [5] and in assay [6] was inactive. The result in assay [7], in assay [8], in [9] and in assay [10] was inactive.
Consider `O=Cc1ccccc1C=O`, for which the outcome in assay [1], in assay [2], in [3], in assay [4], in [5] and in assay [6] was inactive. Besides, the result in [7], in [8], in [9] and in assay [10] was inactive.
In the case of `NCCOCCOCCN`, the result in [1], in assay [2], in [3], in assay [4], in assay [5] and in [6] was inactive. Further, the result in assay [7], in assay [8], in assay [9] and in assay [10] was inactive.
As for `NC=O`, the result in assay [1], in [2], in assay [3], in assay [4], in assay [5] and in [6] was inactive. Besides, the result in assay [7], in [8], in [9] and in assay [10] was inactive.
As for `CC(C)c1cccc(C(C)C)c1`, the outcome in [1], in assay [2], in assay [3], in assay [4], in assay [5] and in assay [6] was inactive. Also, the result in assay [7], in assay [8], in assay [9] and in assay [10] was inactive.
On to `CS(=O)(=O)c1ccc([C@@H](C[C@H]2CCC(=O)C2)C(=O)Nc2cnccn2)cc1Cl`, for which the outcome in [1], in assay [2], in assay [3], in [4], in assay [5] and in [6] was inactive. Further, the outcome in assay [7], in assay [8], in assay [9] and in assay [10] was inactive.
Regarding `Oc1ccccc1O`, the AC50 in assay [1] is 7.66 µM (active); in [5], 11 µM (active); in assay [7], 14.1 µM (active); in assay [9], 5.64 µM (active); in [10], 10.2 µM (active). Further, the outcome in [2], in assay [3], in assay [4], in [6] and in assay [8] was inactive.
For the compound `CO[C@@H]1COCC[C@@H]1N[C@@H]1CC[C@@](C(=O)N2CCc3ncc(C(F)(F)F)cc3C2)(C(C)C)C1`, the result in assay [1], in assay [2], in [3], in assay [4], in assay [5] and in assay [6] was inactive. In addition, the outcome in assay [7], in assay [8], in assay [9] and in assay [10] was inactive.
In the case of `O=C1c2c(O)cccc2Cc2cccc(O)c21`, the AC50 in [1] is 9.85 µM (active); in assay [7] it was 17.1 µM (active); in [10], 30.7 µM (active). In addition, the result in [2], in assay [3], in assay [4], in assay [5], in assay [6] and in assay [8] was inactive. The result in assay [9] was inactive.
Turning to `CCC(C)N(C)C(=O)c1cc2ccccc2c(-c2ccccc2Cl)n1` (stereo not drawn), the outcome in assay [1], in assay [2], in assay [3], in [4], in assay [5] and in assay [6] was inactive. Moreover, the outcome in [7], in [8], in assay [9] and in assay [10] was inactive.
For the compound `CC(=O)CC(c1ccccc1)c1c(O)c2ccccc2oc1=O` (stereo not drawn), the outcome in [1], in assay [2], in assay [3], in assay [4], in [5] and in assay [6] was inactive. Besides, the result in assay [7], in assay [8], in [9] and in assay [10] was inactive.
Regarding `CCCC(=O)O`, the outcome in assay [1], in [2], in assay [3], in assay [4], in assay [5] and in [6] was inactive. Moreover, the outcome in assay [7], in assay [8], in [9] and in [10] was inactive.
With `CCOCCOCCO`, the outcome in [1], in assay [2], in assay [3], in assay [4], in assay [5] and in assay [6] was inactive. Moreover, the result in assay [7], in assay [8], in assay [9] and in [10] was inactive.

By AC50 is commonly meant the concentration giving half of the maximal activity seen.
